Laboratory results from PubChem BioAssay AID759 (NMMLSC, 2007).
The whole screen tested about 190,000 compounds, of which about 270 (0.14%) were called active. Another 2% or so got no clear call; they are omitted. The sample holds actives, similar compounds and a random draw of the others, so the mix is not that of the screen.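 The calls were made as follows: active = GTP binding activity at least 20% away from the 100% baseline, either lowered as inhibitor or raised as activator; inconclusive = flagged as likely green fluorescent, judged across all proteins in the well; inactive = the rest.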

Each compound was assayed against GTPase HRas (Homo sapiens) (UniProt P01112) (assay: modulators of GTP binding to HRas wildtype, primary screen, biochemical, bead-based flow cytometry, multiplex (AID 759;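 also: 0% = unlabeled GTP competition control and 100% = no-compound control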)). Details: GST-Ras wt beads, Bodipy-FL-GTP binding, at 10 µM, actives lie on both sides.
Sequence of GTPase HRas (Homo sapiens) (P01112 whole entry, looked up): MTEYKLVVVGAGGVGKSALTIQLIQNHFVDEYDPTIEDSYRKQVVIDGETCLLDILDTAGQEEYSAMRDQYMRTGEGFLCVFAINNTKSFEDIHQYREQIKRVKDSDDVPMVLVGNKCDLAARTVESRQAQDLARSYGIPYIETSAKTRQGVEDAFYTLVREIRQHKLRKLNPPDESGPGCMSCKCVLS

GTP binding activity, active:
O=C(O)/C=C/c1cn(Cc2ccccc2)nc1-c1cccs1 120% [activator]

GTP binding activity, inactive:
Cc1ccccc1C(=O)Nc1ccc(N2CCCCCC2)cc1 96%
CSc1ncccc1C(=O)OCc1ccc(Br)cc1 96%
CC/C(Cc1ccccc1)=N/NC(=O)CCn1nnc2ccccc21 101%
COCCN(CCOC)S(=O)(=O)c1ccc(C(=O)Nc2nc3c(s2)CCc2ccccc2-3)cc1 104%
CNC(=S)NNC(=O)c1cccn(Cc2ccccc2)c1=O 97%
NC(=O)c1ccccc1NC(=O)c1ccccc1F 101%
Cc1nn(C)c(C)c1CN(C(=O)CCc1nnc(Cc2c[nH]c3ccccc23)o1)C(C)C 95%
Nc1nnc(SCn2nnc3ccccc3c2=O)s1 95%
CCOc1ccc(NS(=O)(=O)c2cc(C)c(C)cc2C)cc1 98%
O=S(=O)(NCc1ccccc1)c1ccc(S(=O)(=O)N2CCCC2)cc1 101%
O=C1CCC/C(=N\NC(=O)NC2CCCCC2)C1 97%
Cc1cccc(-n2c(Cc3cc(=O)[nH]c(=O)[nH]3)nnc2SCC(=O)Nc2cccc(C(F)(F)F)c2)c1 102%
O=C1CN(C(=O)CN2C(=O)NC3(CCCCC3)C2=O)c2ccccc2N1 98%
Cc1cccc(C(=O)N2CCC(c3nc4ccccc4s3)CC2)c1 95%
CCNC(=O)CC1C(=O)N(c2ccc(F)cc2)C(=O)N1Cc1cccs1 (stereo not drawn) 100%
CCN(CC)c1ccc2c(Nc3ccccc3)c(C=O)c(=O)oc2c1 93%
Oc1cccc2ccc(/C=C/c3ccc(Br)s3)nc12 100%
Cc1ccc2c(Cl)c(C(=O)Nc3nn[nH]n3)sc2c1 100%
CCOC(=O)CN1CCC(c2ccccc2)CC1 98%
NS(=O)(=O)c1ccc(NC(=S)NNC(=O)c2cccs2)cc1 97%
O=C(O)CCCCCNc1ncnc2ccc(Br)cc12 97%
O=C(CCCc1ccccc1)NCc1ccccc1 94%
CC1Cc2ccccc2N1C1=CC(=O)CC(C)(C)C1 (stereo not drawn) 99%
Cc1ccc(S(=O)(=O)N2CCN(C(=O)c3cccs3)CC2)cc1 93%
COc1ccc(NC(=O)COC(=O)c2ccncc2)c(OC)c1 97%
COc1ccc(N2CCN(CCCNC(=O)C3CCN(S(=O)(=O)N4CCOCC4)CC3)CC2)cc1 96%
COc1ccc(C(=O)NC(=S)Nc2ccc(Cl)cn2)cc1OC 99%
O=S(=O)(Nc1ncccn1)c1ccc(NS(=O)(=O)c2cccc(Cl)c2Cl)cc1 96%
CCOC(=O)c1ccc(N/C(=N/S(=O)(=O)c2ccccc2)c2ccccc2)cc1 97%
Cc1cc(C)cc(NC(=O)N2CCCCCCC2)c1 100%
COCCCNC(=S)N1CCCC(c2nc3cc(C)c(C)cc3[nH]2)C1 (stereo not drawn) 95%
S=C(Cc1ccc(Cl)cc1)N1CCOCC1 94%
O=C1N/C(=N\N=C\c2ccco2)SC1Cc1ccc(F)cc1 (stereo not drawn) 97%
COc1cc(/C=N/Nc2ccc(C)cc2)cc(Br)c1O 96%
Cc1c(Cc2ccccc2)c(=O)oc2cc(OCC(N)=O)ccc12 93%
Nc1ccc(S(=O)(=O)Nc2nccc(/C=C/c3ccc(Br)s3)n2)cc1 91%
O=C(CC1C(=O)NCCN1CC(c1ccccc1)c1ccccc1)NCCc1cn[nH]c1 (stereo not drawn) 99%
O=C(N/N=C/c1ccc([N+](=O)[O-])o1)c1cccc(S(=O)(=O)N2CCOCC2)c1 96%
COc1ccc(O)c(C(=O)c2cnc3c(c2)c(-c2ccc(F)cc2)c(C#N)c(=O)n3C)c1 95%
COc1cccc(OC)c1C(=O)NC(=S)NCc1ccco1 95%
C=CCN(CC=C)S(=O)(=O)c1ccc(C(=O)Nc2sc3c(c2C(N)=O)CCCCC3)cc1 103%
CCn1cc(-c2cc(C(=O)O)on2)c(C)n1 95%
COc1ccc(S(=O)(=O)N2CCOCC2)cc1NC(=O)CSc1ncnc2ccccc12 93%
c1csc(-c2nnc(COc3ccc4c(c3)OCO4)o2)c1 96%
CCOC(=O)c1c(-c2cccc(N)c2)cn2ccccc12 99%
NNC(=O)c1cnn(-c2ccccc2)c1C(F)(F)F 98%
Cc1ccc(SCCC(=O)NCc2ccccn2)cc1 99%
